Values joined by “and” are separate entries in the source; they are usually repeats but may differ in a detail not shown here. Identical values can stand only once. Out of some 1,100 compounds screened, fewer than 10 were called active.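 How the source made its calls: active means percent response below a set limit in fluorescence channel 1 and below 50% in channel 8; inactive means the rest.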 The list is a sample of the results.
experiment: compound fluorescence in dual-transfected Am2.2 cells, confirmation, artefact control for beta2AR agonist internalization project, cell-based, FAP fluorogen, flow cytometry, cherry pick 1 (AID 588765); details: fluorescence counterscreen, at 10 µM, stronger effect = lower value; percent response FL8: measured here: FL8 channel fluorescence;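 further: low percent response here flags compound autofluorescence meaning a false positive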

| SMILES | percent response FL1 | percent response FL8 |
| --- | --- | --- |
| O=C1C(=O)N(CC2COc3ccccc3O2)c2ccccc21 (configuration not stated) | 108% (inactive) | 112% |
| COc1ccc(-n2nc3c(N4CCC(C(=O)NCc5ccccc5)CC4)nnc(C)c3c2C)cc1 | 130% (inactive) | 115% |
| CCCOc1ccc(C(=O)C(CCC(CNCC)C(=O)c2ccc(OCCC)cc2)CNCC)cc1 (configuration not stated) | 82.8% (inactive) | 76.7% |
| O=C(NCCCn1ccnc1)C1CCCN(S(=O)(=O)c2cc(Cl)ccc2Cl)C1 (configuration not stated) | 8.86% (inactive) | 109% |
| COc1cc(C#Cc2ccc3cc(CCCO)oc(=O)c3c2)cc(OC)c1 | 92.6% (inactive) | 102% |
| CCCCCCCCCCOC(=O)Cn1c(COc2ccc(C)cc2)[n+](C)c2ccccc21 | 120% (inactive) | 113% |
| CC(=O)c1ccc(NC(=O)c2ccc3c(Cl)c4c(nc3c2)CCCC4)cc1 | 52.7% (inactive) | 89.7% |
| CCOC(=O)c1ccc(NC(=O)Cn2nnc(-c3ccc(C)cc3)n2)cc1 | 12.2% (inactive) and 8.97% (inactive) | 98.7% and 110% |
| O=S(=O)(Nc1ccc2[nH]ncc2c1)c1ccccc1Cl | 86% (inactive) | 87.7% |
| COc1ccc(C(CCNCc2ccccc2F)c2ccc(F)cc2)cc1 (configuration not stated) | 101% (inactive) | 110% |
| Cc1cc(S(=O)(=O)N2CCOCC2)ccc1OCC(=O)Nc1cccc(C(F)(F)F)c1 | 97.5% (inactive) | 108% |
| CC(CCc1ccccc1)NCC(O)c1cccc([N+](=O)[O-])c1 (configuration not stated) | 120% (inactive) | 128% |
| CCOc1ccc(NC(=O)COc2ccc(S(=O)(=O)N3CCCC3)cc2)cc1 | 109% (inactive) | 101% |
| CCCN(CCc1ccccc1)C1CCc2c(O)cccc2C1 (configuration not stated) | 103% (inactive) | 98.5% |
| Oc1ccc(N=Cc2sc3ccccc3c2Cl)cc1 | 99.5% (inactive) | 93.9% |
| O=C(Nc1ccc2c(c1)OCCO2)C(c1ccc(F)cc1)N1CCCCC1 (configuration not stated) | 114% (inactive) | 111% |
| CSc1ccc(CCNC(=O)C2CCN(c3nnc(-n4cccc4)s3)CC2)cc1 | 45.7% (inactive) | 94.2% |
| N#Cc1cccc(NC(=O)COC(=O)c2ccccc2C(=O)c2ccc(Cl)c([N+](=O)[O-])c2)c1 | 100% (inactive) | 89% |

| SMILES | percent response FL1 | percent response FL8 |
| --- | --- | --- |
| CC(=O)Nc1ccc(CN2CCC(Oc3ccc(C(=O)N4CCCC4)cc3)CC2)cc1 | 109% (inactive) | 109% |
| COc1ccc(S(=O)(=O)N2CCCC(C(=O)Nc3ccc(NC(=O)c4ccccn4)cc3)C2)cc1 (configuration not stated) | 45.3% (inactive) | 95.6% |
| CC(=O)Nc1ccc(Nc2c3ccccc3nc3ccccc23)cc1 | 68.8% (inactive) | 126% |
| C=CCNC(=S)N/N=C/c1ccc(C)s1 | 100% (inactive) | 93.3% |
| CCN1CCC2(CC1)N=C(c1ccc(F)cc1)C(=S)N2C(=O)c1ccc(C)cc1 | 98.4% (inactive) | 96.3% |
| Cc1ccc(Cl)cc1NC(=O)CN1CCN(S(=O)(=O)N2CCOCC2)CC1 | 99.8% (inactive) | 93.1% |
| CSc1ccc(CNC(=O)c2ccc(NC(=O)C3=CSCCO3)cc2)cc1 | 16.2% (inactive) | 99.4% |
| Cc1ccc(Sc2cc(N3CCOCC3)nc(-c3ccccc3)n2)cc1 | 29.8% (inactive) | 111% |
| COc1ccc(OC)c(NC(=O)c2sc3nc(C)cc(C)c3c2N)c1 | 45.6% (inactive) | 111% |
| CC(=O)c1cccc(NC(=O)COc2ccc(S(=O)(=O)N3CCOCC3)cc2)c1 | 112% (inactive) | 104% |
| CCOc1ccccc1N1C(=O)CC(Sc2nccc(C)n2)C1=O (configuration not stated) | 100% (inactive) | 97.2% |
| O=C(C1CCN(c2nnc(-n3cccc3)s2)CC1)N1CCc2ccccc2C1 | 128% (inactive) | 104% |
| COc1ccc2c(c1OC)C(=O)OC2Nc1nc(-c2ccccc2)cs1 (configuration not stated) | 104% (inactive) | 92.1% |
| OC(CNCc1ccc(Cl)c(Cl)c1)c1ccccc1 (configuration not stated) | 106% (inactive) | 113% |
| COc1ccc(OC)c(S(=O)(=O)N(C)CC(=O)N2CCN(c3ccccc3)CC2)c1 | 95.4% (inactive) and 98.5% (inactive) | 99.7% and 105% |
| CCOc1ccccc1NC(=O)COc1ccc(S(=O)(=O)N2CCCC2)cc1 | 110% (inactive) | 107% |
| COc1ccc(-c2ccnc(SCC(=O)N3CCOCC3)n2)cc1 | 103% (inactive) | 100% |
| Cc1ccc(OCC(=O)Nc2ccc(-c3nc4ncccc4o3)cc2)cc1 | 13.3% (inactive) and 14.1% (inactive) | 113% and 112% |
